Screening data deposited in PubChem by National Center for Advancing Translational Sciences (NCATS).
This is a sample that favours compounds with a hit; in the whole collection about 5.7% have one here.
A549 viability: kills or reduces viability of A549 cells in Nrf2 counter-screen; A549 ARE-Fluc cells, CellTiter-Fluor viability, 18-24 h; Potency, µM (doses to about 46 µM), for inactives: at the top dose activity change, negative = cytotoxicity, most hits filed as inhibitors; 0.16% of 390,000 active; note: potency is the fitted concentration of half-maximal effect
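A549 ARE_Fluc cells in 5% FBS OPTI-MEM were exposed to compounds in concentration-response for 18-24 h at 37 deg C. Viability was read by CellTiter-Fluor fluorescence (Ex 405/Em 525) after 30 min, before the luciferase read.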
PI4K2A inh: inhibitors of human PI4K2A; purified PI4K2A, ADP-Glo luminescence, 1 h; stronger effect = lower value; Q9BTU6; 0.13% of 420,000 active; activity change, negative = inhibition, % at 76.9 µM; in the data active = activity change below about -50%; inconclusive = mostly about -30% to -49%;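 note: -100% = wells without enzyme as full effect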
Target sequence (Q9BTU6 whole entry, looked up): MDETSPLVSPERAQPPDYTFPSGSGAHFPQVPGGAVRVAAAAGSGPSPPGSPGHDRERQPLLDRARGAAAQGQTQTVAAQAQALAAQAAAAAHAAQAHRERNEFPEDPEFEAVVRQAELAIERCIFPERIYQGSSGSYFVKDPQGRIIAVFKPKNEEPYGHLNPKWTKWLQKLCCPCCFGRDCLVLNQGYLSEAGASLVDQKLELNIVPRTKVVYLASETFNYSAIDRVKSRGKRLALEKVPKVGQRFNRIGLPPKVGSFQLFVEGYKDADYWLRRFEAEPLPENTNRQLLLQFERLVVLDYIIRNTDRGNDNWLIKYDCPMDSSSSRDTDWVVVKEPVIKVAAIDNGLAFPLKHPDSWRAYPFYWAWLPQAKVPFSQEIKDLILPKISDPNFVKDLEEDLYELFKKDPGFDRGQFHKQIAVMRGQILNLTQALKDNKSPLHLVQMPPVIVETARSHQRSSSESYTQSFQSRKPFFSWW
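Compounds are screened against recombinant PI4K2A using PI as substrate and ATP, the latter dispensed at 300 microM. Reactions run one hour at ambient temperature before ADP-Glo detection; full inhibition defined by wells lacking enzyme.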
Nrf2 block: inhibitors of Nrf2 signaling. A549 ARE-Fluc reporter, luciferase luminescence, 18-24 h. Potency, µM (series often up to 46 µM), inactives show top-dose activity change, negative = inhibition, hits mostly inhibitors. 2.1% of 360,000 active; note: potency is the fitted concentration of half-maximal effect; nearly all actives have a fitted effect of over 60% in size
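Nrf2 activity is the BugLite luminescence, read 15 min after reagent at room temperature, following CellTiter-Fluor cytotoxicity readout (30 min, 37C). Compound titrations were applied for 18-24 h to 5000 A549 ARE_Fluc cells/well in 5% FBS OPTI-MEM.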
KB-V1 cytotox: kills drug-selected multidrug resistant KB-V1 cells. 3.4% of 400,000 active. Potency, µM (doses to about 46.1 µM), usual class: cytotoxic. KB-V1 MDR cells viability, CellTiter-Glo, 72 h; note: potency is the fitted concentration of half-maximal effect; nearly all actives have a fitted effect of over 60% in size
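Cytotoxicity via CellTiter-Glo luminescence after 72 h compound exposure at 37 degrees C. Cells: drug-selected KB-V1 line, DMEM phenol-red free plus 10% FBS. Compounds tested at multiple concentrations; normalized data fitted to concentration-effect curves.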
KB-3-1 tox: kills parental KB-3-1 adenocarcinoma cells | KB-3-1 viability, CellTiter-Glo ATP luminescence, 72 h | Potency, µM (top dose mostly 46.1 µM), actives largely listed as cytotoxic | 1.4% of 400,000 active | AID 1347075; note: potency is the fitted concentration of half-maximal effect; nearly all actives have a fitted effect of over 60% in size
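Cytotoxicity measured as CellTiter-Glo luminescence after 72 h at 37 C. Compound titrations were pinned onto drug-naive KB-3-1 parental adenocarcinoma cells grown in DMEM with 10% FBS, and normalized data fitted to concentration-response curves.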
Giardia killer: Giardia lamblia killing; Giardia lamblia trophozoite viability; activity change, % at 7.66 µM, hits read low; 0.15% of 340,000 active; AID 540267; in the data active = activity change below about -80%; inconclusive = between about -30% and that limit;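 note: parasites exposed to compound for two days anaerobically before the ATP read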
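Compounds were tested on trophozoites seeded at 100 cells/well and held 48 hrs at 37 deg C anaerobically. An ATP-based luminescent kit measured the remaining live cells.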
The depositor's hits bear a star; i = inactive; ? = inconclusive; / = no result given; ! = a repeat was not active. Unless noted, calls come from the whole dose curve; as a rule, active = well fitted curve in the direction sought with a large enough effect; inconclusive = small, poorly fitted or top-dose-only effect, or another doubt; inactive = no such curve, though single readings can be large; an effect the other way counts as inactive or inconclusive. Unless noted, % is set by controls: 0 for no effect and ±100 for the full control effect.

SMILES	A549 viability	PI4K2A inh	Nrf2 block	KB-V1 cytotox	KB-3-1 tox	Giardia killer
CCOC(=O)c1c(C)[nH]c(C(=O)OCC(=O)Nc2ccccc2)c1C	7.9%	-2.4	?	i	i	0.7
CC(=O)c1c(C)[nH]c(C(=O)COc2ccc3ccc(=O)oc3c2)c1C	0.5%	3.7	?	?	i	-11.7
Cc1ccccc1CN1CCCCC(NC(=O)c2ccc(-c3ccccc3)cc2)C1=O (configuration not stated)	/	-5.9	/	/	/	/
COc1ccc(CCCNC(=O)C2Cc3c(-c4cccc(C(C)=O)c4)ccnc3O2)cc1 (configuration not stated)	/	-1.8	/	20.6µM*	6.51µM*	/
O=S(=O)(NC1CCCC(NS(=O)(=O)c2c(F)cccc2F)C1)c1ccc2c(c1)OCCO2 (configuration not stated)	-5.5%	/	4.6%	/	/	/
CC1(C)CC(=O)N(CC(=O)N2CCN(Cc3ccc4c(c3)OCO4)CC2)c2ccccc2S1(=O)=O	/	0.1	/	/	/	/
CC(=O)c1c(C)nc2nc(-c3ccccc3)nn2c1C	-0.9%	-1.8	?	?	i	/
COc1ccc(CC(=O)NCCc2csc(-c3cccc(C)c3)n2)cc1	7.8%	1.2	/	/	/	/
Cc1cccc(CCN=c2c([N+](=O)[O-])nn(-c3ccccc3)n2O)c1	-28.6%	0.6	?	i	i	-90.8*
COc1cccc(NC(=O)CSc2nc3ccccc3c(=O)n2C)c1	-9.6%	-0.9	14.6µM*	?	i	-19.9
Cc1cc(C(=O)N/N=C/c2ccc3c(c2)OCO3)c2ccccc2n1	-0.8%	-5.2	15.2%	?	2.59µM*	-9.7
CCC(=O)N1CCc2cc(Br)c(S(=O)(=O)NCc3ccccc3OC)cc21	/	-1.6	/	/	/	/
CN(C)S(=O)(=O)c1cccc(N=c2scc(-c3ccc4c(c3)NC(=O)CO4)n2CC2CCCO2)c1 (configuration not stated)	-3.0%	2.7	/	16.4µM*	?	-9.1
O=C(c1cc(COc2ccc(-n3cncn3)cc2)on1)N1CCCC1	1.4%	6.3	-0.5%	i	i	-14.6
CCOP(=O)(OCC)c1nc(-c2ccccc2Cl)oc1N1CCOCC1	-0.3%	0.8	-17.2%	?	i	-7.9
COC(=O)[C@]1(CNC(=O)C(C)(C)C)CC(=O)N(C)[C@@H]1c1ccccc1	/	-2.1	/	/	/	/
Cc1cccc(N2CCN(C(=O)c3cc4c(=O)[nH]c5ccc(C)cc5c4s3)CC2C)c1 (configuration not stated)	7.0%	-1.8	0.8%	i	i	/
CCCCn1c(=O)[nH]c(=O)c2c1nc(Cn1ncc(Cl)c(Cl)c1=O)n2CCC	-3.9%	-16.0	7.5%	i	2.91µM*	7.7
O=C1NCCc2c1[nH]c1ccc([N+](=O)[O-])cc21	-6.0%	3.3	?	0.92µM*	1.64µM*	-6.2
O=C(NCCc1ccccc1)C(=O)NCC1CCCN1S(=O)(=O)c1ccccc1 (configuration not stated)	-14.5%	-1.4	17.4%	11.6µM*	?	2.9
CN(C)/C=N/c1[nH]ncc1C#N	6.8%	-0.2	0.8%	i	i	-9.1
c1ccc2c(c1)N=C(N1CCN(Cc3ccc4c(c3)OCO4)CC1)c1ccccc1S2	/	4.0	/	/	/	/
CCN(CC)CCOc1ccc(Br)cc1	0.6%	1.6	1.9%	i	i	-26.2
Nc1[nH]n2c(=O)cc(-c3ccccc3)nc2c1N=Nc1ccccc1	?	-4.3	/	?	8.2µM*	2.4
O=C(COc1ccc(F)cc1Br)Nc1ccccc1N1CCOCC1	0.7%	-0.9	?	8.2µM*	i	14.4
SMILES	A549 viability	PI4K2A inh	Nrf2 block	KB-V1 cytotox	KB-3-1 tox	Giardia killer
O=C(Nc1ccccn1)c1ccc([N+](=O)[O-])o1	-14.9%	-0.4	7.6%	?	?	-92.6*
COc1ccc(C(=O)Nc2ccc3oc(-c4ccc5ccccc5c4)nc3c2)cc1Br	-4.0%	10.7	-4.0%	/	/	/
Cc1cc(/N=C/C=C2\N(C)c3ccccc3C2(C)C)n(CCC#N)n1	14.6µM*	0.6	?	i	i	4.7
COC(=O)C1CN(Cc2cn(CCC3OCCO3)nn2)CCS(=O)(=O)N1Cc1ccc(Cl)cc1 (configuration not stated)	/	-3.7	/	/	/	/
CC(=O)c1sc(NC(=O)CCS(=O)(=O)c2ccc(F)cc2)nc1C	/	2.5	/	i	i	/
COC(=O)[C@]12C[C@H](CC(=O)NCc3cccc4ccccc34)C(=O)N(Cc3ccc(Cl)cc3Cl)C1=C[C@H](C1CCCC1)O[C@@H]2C	/	-1.0	/	/	/	/
CCOC(=O)CNC(=O)CSc1nnc(-c2cccs2)o1	/	2.0	/	/	/	/
COC(=O)C1N2C(=O)N(C)[C@H](C(=O)OC)[C@H]2SC1(C)C (some centres not stated)	/	/	/	i	i	/
O=C(c1ccc2c(c1)OCO2)N(Cc1ccco1)C1(C(=O)NC2CCCCC2)CCCCC1	?	3.5	18.4µM*	i	?	-4.0
CC(C)CC1Nc2ncnc(N3CCN(c4ccccn4)CC3)c2N(Cc2ccc(Cl)cc2)C1=O (configuration not stated)	?	-1.5	?	23.1µM*!	?	-25.9
CCOC(=O)c1c(NC(NC(=O)C(C)C)C(Cl)(Cl)Cl)sc2c1CCC2 (configuration not stated)	?	-3.5	23.1µM*	23.1µM*	?	-10.6
CSc1ccc(CN2CCN(Cc3ccc([N+](=O)[O-])cc3)CC2)cc1	-11.3%	-4.6	8.2µM*	2.06µM*	?	3.5
COCc1c(C(=O)N2CCN(S(=O)(=O)c3ccccc3Cl)CC2)oc2ccccc12	5.7%	-2.7	?	i	i	2.7
c1ccc(Nc2ccnc(Nc3ccccc3)n2)cc1	-1.7%	-0.4	?	18.4µM*	?	-0.8
Cc1cc2c(cc(C(=O)OC(C(=O)NC3CCCCC3)C(C)C)n2C)o1 (configuration not stated)	-12.2%	-0.8	20.6µM*	?	?	-10.6
CC(=O)Nc1ccc(NC(=O)COC(=O)C2(c3ccc(Cl)cc3)CCCC2)cc1	-6.7%	-1.4	?	i	i	-3.8
COc1ccc(-c2nc3c(c(SCC(=O)Nc4cccc(O)c4)n2)Cc2c(CO)cnc(C)c2O3)cc1	9.6%	-17.7	-1.1%	i	i	-8.0
CCN(CC)C(=O)CC[C@H]1CC[C@]2(CCCN(C(=O)c3cccnc3)C2)O1	/	1.1	/	/	/	/
CN(Cc1ccccc1)c1ccc(C(CC(N)=O)NC(=O)c2ccccc2)cc1[N+](=O)[O-] (configuration not stated)	?	-2.6	10.3µM*	i	i	-6.5
Cc1cccc(N2CCN(C(=O)C3CCC(CNS(=O)(=O)c4ccc(Br)s4)CC3)CC2)c1C (configuration not stated)	0.3%	2.0	?	i	i	/
